Inconclusive results are not listed. Activity calls are given as the source filed them.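 The calls were made as follows, unless noted: active = viability loss from added drug above about 55%, and viability with drug at most 40%, in both replicates (limit read from the data, passing the limit was not always enough); inconclusive = both conditions met in only one replicate; inactive = neither replicate meets both conditions.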
What was measured:
[1] = Her2 expression decrease, cell viability multiplex – SKBR3 breast tumor cells, AlphaScreen, ATP viability, primary screen (AID 461;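 active = Her2 level under about 52% in both replicate screens, with viability over 70% of control, limit read from the data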;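 as to Her2 level: lower value means less Her2 protein in the cells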;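 as to viability: percent of carrier control wells set as 100% viability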); settings: SKBR3 Her2 protein level, 18-24 h, measured here: SKBR3 viability, ATP luminescence, at 10 µM
[2] = molecular target: Receptor tyrosine-protein kinase erbB-2 (Homo sapiens) (UniProt P04626); assay: as above; settings: 18-24 h, at 10 µM, stronger effect = lower value
[3] = reduced viability of SK-BR-3 breast cancer cells – cell-based, 24 h, human, pilot screen (AID 572;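 active = viability at or below 10% of carrier control in both of two separate runs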;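 also: compound exposure lasted between 18 and 24 h rather than exactly 24 h; 100% = carrier-treated control wells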); settings: SK-BR-3 viability, CellTiter-Glo luminescence, at 10 µM, stronger effect = lower value
[4] = HUVEC growth inhibition – cell-based, human, primary screen (AID 575;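 active = viability at or below 30% in both replicate assays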;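 also: 100% = median of untreated cell wells with 0.1% DMSO on each plate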); settings: HUVEC proliferation, CellTiter-Glo luminescence, 72 h; at 10 µM; stronger effect = lower value
[5] = H69AR cell proliferation blockers – human, duplicate replicates, primary screen (AID 580;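 active = viability at or under a set limit in both replicates, limit being median viability minus 3 SD, cut at about 48% in these data, passing the limit was not always enough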;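 also: 100% = mean luminescence of untreated wells and 0% = no signal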); settings: H69AR lung tumor cells viability, ATP luminescence, 72 h; at 10 µM; stronger effect = lower value
[6] = MRP1 drug-resistance reversers in H69AR cells – cell-based, doxorubicin co-treatment, pilot screen (AID 601); settings: CellTiter-Glo, 72 h, at 10 µM; for differential viability (reversal): stronger effect = higher value
[7] = yeast transport mutant growth inhibition pilot in 384-well plates, post-Golgi transport modulator project (AID 636; in the data active = inhibition above about 31%); settings: absorbance 615 nm, about 18 h, stronger effect = higher value
[8] = growth suppression of yeast trafficking mutant, preliminary HTS, modulators of trafficking downstream of Golgi apparatus project, 1536-format plate, OD 615 nm (AID 637; in the data active = inhibition above about 30%); settings: yeast transport mutant growth, absorbance 615 nm, 18 h; stronger effect = higher value
[9] = S. cerevisiae growth inhibition in permissive medium (OD615), pilot counter-assay for S. cerevisiae lifespan shortening project, permissive growth control (AID 705;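 active = growth inhibition above 25% in both replicates, a cutoff set 3 SD above the mean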); settings: OD615, 24 h, at 10 µM, stronger effect = higher value
[10] = S. cerevisiae growth inhibition in restrictive medium, OD615, pilot screen, restrictive growth control, yeast lifespan reduction project (AID 706;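 active = growth inhibition above a set limit, 3 SD over mean compound inhibition, in both replicates, cut at about 43% in these data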;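 also: modified DeaD lifespan yeast strain shifted to restrictive glucose medium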); settings: OD615, 48 h, at 10 µM, stronger effect = higher value
[11] = doxorubicin toxicity protection in MRP-1 cells – H69AR cells, CellTiter-Glo, duplicate, MRP-1 activator project, pilot screen (AID 807;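 active = viability increase at or above a cutoff of the median across tested compounds plus 3 SD, cut at about 8.5% in these data, passing the limit was not always enough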;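 also: compound pretreatment 18-22 h then 72 h combined with doxorubicin; 0% = doxorubicin alone and 100% = vehicle without doxorubicin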); settings: H69AR viability with doxorubicin, CellTiter-Glo luminescence; at 10 µM; stronger effect = higher value
[12] = viability of HCT116 without oncogenic beta-catenin – human colon tumor cells, pilot screen (AID 823;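 active = cell viability at or below a set limit in both duplicate runs, the limit being the all-compound median minus 4 SD, cut at about 23% in these data, passing the limit was not always enough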;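 also: 0% = wells killed by 20 µM Hyamine and 100% = untreated DMSO cell wells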); settings: HCT116 beta-catenin knockout viability, CellTiter-Glo, 60 h; at 10 µM; stronger effect = lower value
[13] = viability of PTEN-null HCT116 cells – cell-based, HCT116 clonal line, CellTiter-Glo, pilot screen (AID 824;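 active = viability at or below 27.92% in each of two runs, the all-compound median minus 4 SD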;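 also: 0% = 20 µM Hyamine control and 100% = vehicle cell control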); settings: HCT116 PTEN-deleted viability, 60 h, at 10 µM, stronger effect = lower value
[14] = RAM pathway blockade in budding yeast – dse1pr::URA3 reporter, 5-FOA selection, pilot screen (AID 869;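 active = inhibition over a set limit, the all-compound mean plus 3 SD, in both replicate runs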;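 also: 0% = DMSO wells with no growth and 100% = 10 µM 1-NA-PP1 with full growth; RAM network block rescues cells from 5-FOA so hits raise OD615 growth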); settings: S. cerevisiae dse1pr::URA3 5-FOA growth, OD615, 2 d; at 10 µM; stronger effect = higher value; strain carries analog-sensitive mutant Cbk1 kinase
[15] = RAM signaling pathway blockade in yeast – S. cerevisiae, Pdr1DBD-CYC8 efflux-inhibited sensitized strain, primary screen (AID 1298;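 active = RAM network inhibition above 8.4% in each of two replicates, 3 SD over the compound average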;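 also: 0% = DMSO untreated cells without growth and 100% = 10 µM 1-NA-PP1 full growth; higher means more yeast growth rescued from 5-FOA killing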); settings: S. cerevisiae cbk1-as DSE1-URA3 strain, 5-FOA growth OD615, 2 d; at 50 µM; stronger effect = higher value
[16] = H69AR cells + 2 uM doxorubicin, measured here: viability with 2 uM doxorubicin, stronger effect = lower value
[17] = H69AR cells, compound alone cytotoxicity

Chain of Receptor tyrosine-protein kinase erbB-2 (Homo sapiens) (P04626 whole entry, looked up): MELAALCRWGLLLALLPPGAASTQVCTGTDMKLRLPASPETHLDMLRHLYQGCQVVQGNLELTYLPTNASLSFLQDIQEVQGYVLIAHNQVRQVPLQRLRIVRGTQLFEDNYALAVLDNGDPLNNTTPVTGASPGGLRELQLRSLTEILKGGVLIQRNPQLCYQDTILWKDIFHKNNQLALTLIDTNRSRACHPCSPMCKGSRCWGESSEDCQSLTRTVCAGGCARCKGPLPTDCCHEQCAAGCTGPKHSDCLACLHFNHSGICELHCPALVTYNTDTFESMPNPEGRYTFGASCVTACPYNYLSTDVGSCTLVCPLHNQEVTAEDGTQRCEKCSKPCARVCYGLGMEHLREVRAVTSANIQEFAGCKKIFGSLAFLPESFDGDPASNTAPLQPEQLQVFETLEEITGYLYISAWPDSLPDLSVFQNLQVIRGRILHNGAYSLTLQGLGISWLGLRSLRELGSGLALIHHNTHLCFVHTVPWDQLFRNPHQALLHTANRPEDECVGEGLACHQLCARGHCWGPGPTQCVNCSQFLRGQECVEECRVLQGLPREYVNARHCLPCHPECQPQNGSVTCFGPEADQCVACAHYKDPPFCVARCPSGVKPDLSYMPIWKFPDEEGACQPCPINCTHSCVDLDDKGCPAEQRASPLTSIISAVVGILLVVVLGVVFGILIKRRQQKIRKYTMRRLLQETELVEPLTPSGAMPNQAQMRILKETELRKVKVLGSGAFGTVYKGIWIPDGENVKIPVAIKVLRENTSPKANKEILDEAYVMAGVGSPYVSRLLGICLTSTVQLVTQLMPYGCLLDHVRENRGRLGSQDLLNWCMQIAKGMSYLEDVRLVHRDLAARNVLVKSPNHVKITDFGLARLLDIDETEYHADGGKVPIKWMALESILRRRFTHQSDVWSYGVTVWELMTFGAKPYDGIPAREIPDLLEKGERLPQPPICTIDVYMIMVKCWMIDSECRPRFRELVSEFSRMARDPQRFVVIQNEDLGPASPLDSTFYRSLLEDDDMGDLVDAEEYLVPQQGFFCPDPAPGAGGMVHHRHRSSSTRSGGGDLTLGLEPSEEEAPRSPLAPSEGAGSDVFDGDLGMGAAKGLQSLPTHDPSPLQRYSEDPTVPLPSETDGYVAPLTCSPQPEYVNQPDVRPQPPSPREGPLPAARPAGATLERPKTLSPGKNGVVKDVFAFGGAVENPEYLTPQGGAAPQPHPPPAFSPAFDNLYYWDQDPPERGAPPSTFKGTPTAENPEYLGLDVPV

COc1ccc(S(=O)(=O)N2CCC(C(=O)Nc3c(F)cccc3F)CC2)cc1
96.8%: viability [6, 16]
88.5%: viability [1]
inactive: Her2 level [2] 111% | viability [3] 88.5% | viability [4] 96.5% | viability [5] 97.6% | differential viability (reversal) ([6]; H69AR cells + 2 uM doxorubicin) 0.885% | inhibition [7] 0.93% | inhibition [8] -4.17% | growth inhibition [9] -11.9% | growth inhibition [10] -14.8% | viability increase [11] -2.23% | viability [12] 99.6% | viability [13] 101% | inhibition [14] 3.77% | RAM network inhibition [15] 3.07%
97.6%: viability [6, 17]

CCOC(=O)N1CCC(NC(=O)c2ccc(CS(=O)(=O)c3c(Cl)cccc3Cl)o2)CC1
96.6%: viability [6, 16]
inactive: Her2 level [2] 90% | viability [3] 84.5% | viability [4] 95.8% | viability [5] 104% | differential viability (reversal) ([6]; H69AR cells + 2 uM doxorubicin) 6.95% | inhibition [7] 2.31% | inhibition [8] 0.83% | growth inhibition [9] -12.4% | growth inhibition [10] -27.1% | viability increase [11] -1.87% | viability [12] 106% | viability [13] 93.5% | inhibition [14] 1.53% | RAM network inhibition [15] 2.82%
84.5%: viability [1]
104%: viability [6, 17]

CCOC(=O)/C=C1\CC(=O)Nc2nonc2N1
inactive: Her2 level [2] 92.5% | viability [3] 112% | viability [4] 109% | viability [5] 105% | differential viability (reversal) ([6]; H69AR cells + 2 uM doxorubicin) 9.69% | inhibition [7] -1.73% | inhibition [8] 0.97% | growth inhibition [9] 0.64% | growth inhibition [10] 9.22% | viability increase [11] -2.08% | viability [12] 97.5% | viability [13] 95.3% | inhibition [14] 0.615% | RAM network inhibition [15] 1.93%
105%: viability [6, 17]
95.7%: viability [6, 16]
112%: viability [1]

CC(Oc1ccc2oc(-c3ccccc3)c(C(=O)O)c2c1)C(=O)O (stereo not given)
95.5%: viability [1]
inactive: Her2 level [2] 77.5% | viability [3] 95.5% | viability [4] 103% | viability [5] 103% | differential viability (reversal) ([6]; H69AR cells + 2 uM doxorubicin) 6.43% | inhibition [7] -4.86% | inhibition [8] -6% | growth inhibition [9] -7.27% | growth inhibition [10] 2.06% | viability increase [11] -1.56% | viability [12] 99.3% | viability [13] 102% | inhibition [14] 1.73% | RAM network inhibition [15] 4.67%
96.3%: viability [6, 16]
103%: viability [6, 17]

O=C(NCc1ccccc1)C1CCN(S(=O)(=O)c2cccc3cccnc23)CC1
96.5%: viability [1]
inactive: Her2 level [2] 104% | viability [3] 96.5% | viability [4] 99% | viability [5] 98.2% | differential viability (reversal) ([6]; H69AR cells + 2 uM doxorubicin) 2.76% | inhibition [7] 0.67% | inhibition [8] -2.79% | growth inhibition [9] 0.255% | growth inhibition [10] -4.87% | viability increase [11] -2.29% | viability [12] 99.2% | viability [13] 96.3% | inhibition [14] 1.52% | RAM network inhibition [15] -0.57%
95.4%: viability [6, 16]
98.2%: viability [6, 17]

CCCN(CCC)C(=O)c1c(C)[nH]c(C(=O)OCC)c1C
98%: viability [1]
81.4%: viability [6, 17]
93.8%: viability [6, 16]
inactive: Her2 level [2] 110% | viability [3] 98% | viability [4] 106% | viability [5] 81.4% | differential viability (reversal) ([6]; H69AR cells + 2 uM doxorubicin) -12.4% | inhibition [7] -0.38% | inhibition [8] -2.33% | growth inhibition [9] 4.14% | growth inhibition [10] -3.27% | viability increase [11] -3.62% | viability [12] 92.9% | viability [13] 86.7% | inhibition [14] 2.12% | RAM network inhibition [15] 1.44%

CCOC(=O)C1=C(C)Nc2nnnn2C1c1ccc(OC)c(Br)c1 (stereo not given)
inactive: Her2 level [2] 106% | viability [3] 106% | viability [4] 87.7% | viability [5] 93.3% | differential viability (reversal) ([6]; H69AR cells + 2 uM doxorubicin) -4.47% | inhibition [7] 5.07% | inhibition [8] 14.8% | growth inhibition [9] -8.85% | growth inhibition [10] 2.52% | viability increase [11] -2.62% | viability [12] 92% | viability [13] 90.7% | inhibition [14] 3.05% | RAM network inhibition [15] 0.79%
93.3%: viability [6, 17]
97.8%: viability [6, 16]
106%: viability [1]

COc1cc2c(cc1OC)CN(C(=O)CSc1nc3[nH]ncc3c(=O)n1-c1ccccc1)CC2
105%: viability [1]
inactive: Her2 level [2] 97% | viability [3] 105% | viability [4] 79.7% | viability [5] 91.7% | differential viability (reversal) ([6]; H69AR cells + 2 uM doxorubicin) 11.6% | inhibition [7] -4.93% | inhibition [8] -2.62% | growth inhibition [9] 0.33% | growth inhibition [10] -24.6% | viability increase [11] -1.5% | viability [12] 101% | viability [13] 90.9% | inhibition [14] 1.19% | RAM network inhibition [15] 2.58%
91.7%: viability [6, 17]
80.1%: viability [6, 16]

COc1ccc(C(=O)c2coc3ccc(O)c(CN4CCCCC4)c23)cc1
75.5%: viability [6, 17]
79.5%: viability [1]
inactive: Her2 level [2] 106% | viability [3] 79.5% | viability [4] 66% | viability [5] 75.5% | differential viability (reversal) ([6]; H69AR cells + 2 uM doxorubicin) -0.2% | inhibition [7] -3.07% | inhibition [8] 5.33% | growth inhibition [9] -3.45% | growth inhibition [10] -4.88% | viability increase [11] -4.51% | viability [12] 40.5% | viability [13] 53.3% | inhibition [14] 0.725% | RAM network inhibition [15] 6.6%
75.7%: viability [6, 16]

O=C(NCCOC(=O)C1COc2ccccc2O1)C1COc2ccccc2O1 (stereo not given)
inactive: Her2 level [2] 95% | viability [3] 92.5% | viability [4] 88.5% | viability [5] 103% | differential viability (reversal) ([6]; H69AR cells + 2 uM doxorubicin) 10.3% | inhibition [7] -6.76% | inhibition [8] -2.79% | growth inhibition [9] -7.82% | growth inhibition [10] -1.52% | viability increase [11] 0.34% | viability [12] 102% | viability [13] 100% | inhibition [14] 0.095% | RAM network inhibition [15] 0.89%
92.6%: viability [6, 16]
103%: viability [6, 17]
92.5%: viability [1]

Reference: PubChem BioAssay
